# Compounds without any hit were thinned out: in the full panel of roughly 83,000, 20% have a hit.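 The test compound was applied at a single concentration to cells in 96-well plates for 48 hours, and percent growth was recorded.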 Calls of active or inactive are those of the source. The calls were made as follows: active = growth percent below 10; inactive = the rest.
# Test system: HL-60(TB) leukemia
# Assay: NCI-60 one-dose screen, 48 h (100 = growth as untreated, 0 = no growth, -100 = all killed)
# Conditions: 10 µM unless noted
row,Structure (SMILES),growth
1,COc1cccc(NC(=O)c2sc3nc(C)c(C(O)c4ccccc4)cc3c2N)c1 (stereo not drawn),-52% (active)
2,Cc1nn(-c2ccccc2)c(N)c1N=C1NC(=O)/C(=C/c2ccc(Cl)cc2)S1,74.3% (inactive)
3,O=C(Nc1ccc(Oc2ccc(NC(=O)Nc3ccccc3Cl)cc2)cc1)Nc1ccccc1Cl,51.7% (inactive)
4,O=C(O)/C=C/c1cn(-c2ccccc2)nc1-c1ccc(F)cc1,103% (inactive)
5,Clc1ccc(-c2cc(-c3ccccc3)nc(N3CCN(CCCNc4ccnc5cc(Cl)ccc45)CC3)n2)cc1,-39% (active)
6,COc1cc(-c2cccc([N+](=O)[O-])c2)c(-c2nc(-c3ccccc3)c(-c3ccccc3)n2C2CC2)cc1OC,9.63% (active)
7,O=c1[nH]nc(-c2ccccc2)c2sc3ncc(-c4ccc(Br)cc4)n3c12,12.7% (inactive)
8,CC(=O)c1c(Nc2ccc(F)c(F)c2F)[nH]c2c(F)cc(F)cc2c1=O,-48% (active)
